CYP2C19 inhib – blockers of cytochrome P450 2C19 activity – biochemical, luminescence, ADME assay, primary screen; P33261; CYP2C19 Supersomes, luciferin-H EGE luminescence, 30 min; inhibition, % at 5 µM; 96,000 tested, 21% active;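 active = CYP2C19 inhibition above a set limit at 5 µM in the primary screen, cut at about 50% in these data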;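 note: plate controls were negative control wells for no effect and 2.5 mM tranylcypromine positive control for full effect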
CYP2C9 act – human CYP2C9 activators, primary screen, biochemical, luminescence; activation factor at 5 µM; recombinant CYP2C9, luciferin-H conversion; active compounds read high; factor 1 = untreated enzyme, 0 = blocked; 96,000 tested, 1.4% active; AID 1024, 2008; Cytochrome P450 2C9 (Homo sapiens), P11712;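 active = activation factor of 2 or more for CYP2C9 at a 5 µM dose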;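 note: 0 = sulfaphenazole-blocked wells and 1 = vehicle-only wells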
Target sequence (P11712 whole entry, looked up): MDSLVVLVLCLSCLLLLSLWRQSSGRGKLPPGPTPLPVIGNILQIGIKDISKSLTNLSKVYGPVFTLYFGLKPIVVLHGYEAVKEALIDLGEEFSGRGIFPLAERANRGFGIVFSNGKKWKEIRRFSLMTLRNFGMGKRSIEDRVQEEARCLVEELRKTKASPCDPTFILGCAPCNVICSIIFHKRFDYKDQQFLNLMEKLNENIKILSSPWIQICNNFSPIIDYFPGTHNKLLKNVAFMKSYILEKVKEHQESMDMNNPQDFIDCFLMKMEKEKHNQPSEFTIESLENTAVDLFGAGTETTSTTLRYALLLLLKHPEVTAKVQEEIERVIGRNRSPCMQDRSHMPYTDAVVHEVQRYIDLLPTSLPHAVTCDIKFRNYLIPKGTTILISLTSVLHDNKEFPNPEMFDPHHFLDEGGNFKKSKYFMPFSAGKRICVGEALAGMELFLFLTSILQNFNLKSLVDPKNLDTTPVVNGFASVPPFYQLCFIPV
Cav3 T inh – Cav3.2 calcium influx blockers – cell-based, Fluo-4 calcium fluorescence, FDSS, MLSMR library, primary screen; Voltage-dependent T-type calcium channel subunit alpha-1H (Homo sapiens), O95180; Cav3.2-expressing cells; active compounds read low; B-score at 10 µM; 100,000 tested, 4% active; AID 449739, 2010;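 active = single-dose well whose peak fluorescence ratio is a statistical outlier from its plate by either plate-standardised score or position-corrected B-score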
CYP2C19 activ – human CYP2C19 activators, primary screen, biochemical, luminescence; AID 1025, 2008; recombinant CYP2C19, luciferin-H EGE luminescence; active compounds read high; 0 = fully inhibited enzyme, 1 = untreated enzyme; 96,000 tested, under 10 active; Cytochrome P450 2C19 (Homo sapiens), P33261; activation factor at 5 µM;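 active = activation factor of at least 2 at 5 µM in the primary screen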;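 note: 0 = wells with 2.5 mM tranylcypromine and 1 = vehicle-only wells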
CYP2C9 inhib – blockers of cytochrome P450 2C9 activity – biochemical, luminescence, ADME assay, primary screen; CYP2C9 Supersomes, luciferin-H conversion; 96,000 tested, 20% active; inhibition, % at 5 µM;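 active = blocking of liver enzyme CYP2C9 beyond about 50% at 5 µM, limit read from the data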
Starred values were filed as active, the others as inactive; . = not tested or not shown. In the library only some 27% were active in any assay of this set; here they are far more common.

SMILES	CYP2C19 inhib	CYP2C9 act	Cav3 T inh	CYP2C19 activ	CYP2C9 inhib
Cc1nn(C)c(=O)n1-c1ccc(Oc2ccccc2)cc1	22	0.1	1.3	0.8	91*
CC1=C(C(=O)Nc2ccccc2F)C(c2ccsc2)C2=C(CC(c3ccccc3)CC2=O)N1 (stereo not given)	79*	0.9	-6.5*	0.2	6
NCCc1nnc(SCc2ccccc2)o1	79*	0.3	0.13	0.2	66*
O=C(Oc1ccc(Cl)c2cccnc12)N1CCCCCC1	.	.	-0.27	.	.
Cc1ccc2c(c1)OC(=O)CC2c1ccccc1 (stereo not given)	68*	0.5	0.66	0.3	47
Fc1ccc(Cn2cnc3ccccc32)cc1	44	0.9	-0.42	0.6	13
Cc1cc(C(=O)CSc2nnc(-c3cccc(F)c3)n2N)c(C)n1Cc1ccc2c(c1)OCO2	40	0.6	-2.4	0.6	43
CCCCOC(=O)Nc1ccc(S(=O)(=O)Nc2nc(C)cc(C)n2)cc1	1	0.6	1.5	1	41
CN1CCN(C(=O)c2cc3c(n(-c4ccccc4)c2=O)CC(C)(C)CC3=O)CC1	-17	1.1	0.34	1.2	-9
CCC(CC)C(=O)Nc1ccc(Cl)c(Cl)c1	67*	0.6	-5.2*	0.3	38
O=C(CSc1nnc(C2CC2)n1-c1ccccc1)Nc1ccc(N2CCOCC2)cc1	9	0.7	0.74	0.9	30
N#C/C(=C(/O)c1ccco1)c1nc2ccccc2s1	7	0.6	-2.7	0.9	37
CCO[C@H]1OC(C(=O)NC2CC2)=C[C@@H](C2CC2)[C@@H]1CCCO	.	.	0.079	.	.
CC(=O)N1CCN2C(=O)C1CCCC(=O)c1cc(C)ccc12 (stereo not given)	.	.	0.2	.	.
COc1ccc(NC(=O)CCC(=O)OCc2ccc(C(=O)Oc3ccc(Cl)cc3)cc2)cc1	-4	1	-0.63	1	3
CCOC(=O)Cn1nc(/C=C/c2ccc(C(C)C)cc2)ccc1=O	12	0.8	-2	0.9	19
O=C(NCCCn1ccnc1)c1ccc2c(c1)OCCO2	97*	0.4	-0.21	0	58*
O=C(COc1ccccc1Cl)NC(=S)Nc1cccc(NC(=O)c2ccccc2Cl)c1	26	0.3	-0.96	0.7	67*
COc1ccc(NC(=O)C2OC3OC(C)(C)OC3C3OC(C)(C)OC23)cc1 (stereo not given)	-6	0.7	0.46	1.1	28
Cn1c(SCCOc2ccc(Cl)cc2)nnc1-c1ccncc1	78*	0.7	.	0.2	31
Cc1ccc(NC2=NCC(=O)N2CCc2ccccc2)cc1C	98*	0.5	-0.033	0	50
Nc1ccccc1C(=O)Nc1cccc(C(=O)O)c1	59*	0.9	.	0.4	14
O=C(Nc1nc(-c2ccc3c(c2)OCO3)cs1)C1COc2ccccc2O1 (stereo not given)	39	0.2	-5.3*	0.6	80*
CC(=O)c1c(C)[nH]c(C(=O)CSc2nc3ccccc3c(=O)n2CCCN2CCOCC2)c1C	69*	0.3	1.1	0.3	66*
O=C(NCc1ccc(Cl)cc1)c1cc(-c2cccs2)on1	51*	0.4	-4.1	0.5	60*
SMILES	CYP2C19 inhib	CYP2C9 act	Cav3 T inh	CYP2C19 activ	CYP2C9 inhib
CCOc1ccc(S(=O)(=O)Nc2ccc(S(=O)(=O)N3CCCCC3)cc2)cc1	53*	0.1	-5.2	0.5	86*
O=C(CCCCCn1c(=O)[nH]c2ccccc2c1=O)N1CCN(Cc2ccc3c(c2)OCO3)CC1	65*	0.2	1.3	0.4	80*
Cc1cc(C)c(C)c(S(=O)(=O)N2CCC(C(=O)OCC(=O)N3c4ccccc4NC(=O)C3(C)C)CC2)c1C	70*	1.6	-1.9	0.3	-60
Cc1ccc(S(=O)(=O)CCC(=O)c2ccc(O)cc2O)cc1	70*	1.9	2.6	0.3	-91
Fc1ccccc1CSc1nnc(-c2ccccc2)o1	87*	0.2	-1.1	0.1	77*
NC(=O)CCN(Cc1ccccc1)S(=O)(=O)c1ccccc1	48	0.9	0.22	0.5	14
CCOC(=O)c1cc(C#N)c(SCc2cccc3ccccc23)nc1C	0	1.1	-3.2	1	-8
COC(=O)c1cccc(NC(=O)C23CC4CC(C2)CC(n2cncn2)(C4)C3)c1	.	.	0.53	.	.
O=C(COc1ccccc1)N1CCN(C(=O)Cc2ccccc2)CC1	1	1.1	-0.035	1	-6
Cc1nnc(SCc2cc(=O)[nH]c(N3CCCCC3)n2)s1	.	.	-0.063	.	.
COc1cc(NS(=O)(=O)c2ccc(C)c(C)c2)c(OC)cc1Cl	100*	0.1	-6.6*	0	95*
Cc1ccc(Nc2nc(N)nc(CSc3ncccn3)n2)cc1	6	0.6	0.64	0.9	42
CC(C)C(=O)Nc1ccc(-c2csc(-c3ccccc3)n2)cc1	-4	1.2	0.51	1	-21
CCOCCN(C(=O)COC)c1cccc(OC)c1	20	1	-0.58	0.8	0
O=C(CS(=O)(=O)c1c[nH]c2ccccc12)N1CCCCC1	64*	1.1	-0.44	0.4	-10
CCN1CCN(CCn2c(=S)[nH]c3ccccc3c2=O)CC1	-3	1	0.65	1	-4
COc1ccc(Cn2nnnc2C(c2cccs2)N2CCCCCC2)cc1 (stereo not given)	100*	0.1	-4.1*	0	92*
CCCNc1nc(C)cc(-c2cc(C(=O)NC3CCCC3)on2)n1	.	.	-0.22	.	.
COCCCn1c(SCC(=O)Nc2ccc(NC(=O)c3ccco3)c(OC)c2)nc2ccccc2c1=O	.	.	0.31	.	.
COc1ccc(NC(=O)CN(c2cc(C)cc(C)c2)S(=O)(=O)c2c(C)n[nH]c2C)cc1	14	0.3	-0.46	0.9	69*
CCC(C)C(=O)Nc1nnc(-c2cccs2)s1 (stereo not given)	5	0.8	-1.4	0.9	19
Cc1[nH]c2ccccc2c1C(=O)CN1CCC2(CC1)OCCO2	33	1.2	-1	0.7	-22

From PubChem BioAssay
